Rows were chosen to be rich in hits. Some 2% of all compounds tested hit in one or more screens of this group.
ABHD5 PLIN5 PPI: inhibitors of human ABHD5-perilipin-5 interaction | AID 602281 | inhibition, % at 4 µM | actives 0.78% (n = 360,000) | Q00G26+Q8WTS1 | Split G. princeps luciferase complementation, luminescence, 4 h;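 active means inhibition above the mean inhibition across every tested compound plus 3 SD, cut at about 22% in these data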;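 further: 0% = DMSO only wells and the 100% control is not disclosed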
TLR9-MyD88 block: inhibitors of human TLR9-MyD88 binding; Q9NR96+Q99836; CHO BLA complementation TLR9-MyD88, CCF4 FRET ratio; inhibition, % at 4.98 µM; actives 0.21% (n = 340,000); AID 504734;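 active means inhibition above the mean over all tested compounds plus 3 SD, cut at about 21% in these data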;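 further: 0% = DMSO only wells and 100% = clavulanate BLA inhibitor control wells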
Exocytosis inh: blocks lytic granule exocytosis; actives 0.66% (n = 360,000); inhibition, % at 10 µM; TALL-104 LAMP-1 surface exposure, flow cytometry; cells stimulated with thapsigargin and PMA;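 active means inhibition above about 55%, limit read from the data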
TLR4-MyD88 BLA: blocks binding of human TLR4 to MyD88; O00206+Q99836; HeLa CL3-4 TLR4/MyD88 BLA complementation, FRET ratio; inhibition, % at 8.4 µM; actives 0.18% (n = 200,000); AID 861; in the data active means inhibition above about 25%;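 further: 0% = vehicle and 100% = reference inhibitor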
NOD2-RIPK2 inh: NOD2-RIPK2 protein interaction inhibition | AID 624267 | CHO BLA complementation NOD2-RIPK2, CCF4 ratio | inhibition, % at 4.98 µM | O43353 | actives 0.38% (n = 360,000); in the data active means inhibition above about 21%;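 further: 0% = vehicle only and 100% = reference blocker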
Beta2AR agonist: human beta-2 adrenergic receptor agonism by FAP | Am2.2-beta2AR cells, FAP receptor internalization, flow cytometry | response, % (concentration not given with the values) | actives 0.43% (n = 340,000) | AID 504454;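 active means response above a set limit, near 3 SD of response in nonfluorescent compounds, cut at about 42% in these data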
Numbers without * were called inactive; x = no result shown; ! = not confirmed by another sample.

SMILES	ABHD5 PLIN5 PPI	TLR9-MyD88 block	Exocytosis inh	TLR4-MyD88 BLA	NOD2-RIPK2 inh	Beta2AR agonist
CCNC(=S)Nc1ccc2c(c1)oc1ccccc12	-5.6	1.1	59.4*	x	-4.6	4.8
COCCOC1CCN(C(=O)c2cc(COc3ccc(F)cc3F)on2)CC1	-0.9	-13.2	-7.5	x	-3.2	-2.6
O=C(CO/N=C/c1ccccc1O)N1CCc2ccccc21	-5.9	2.7	-2.4	-12.0	-8.5	72.4*
Clc1ccc(N=c2ssnc2Cl)nc1	-13.6	7.9	87.1*	0.5	0.7	13.7
O=C(CCCn1cnc([N+](=O)[O-])n1)Nc1ccc(Cl)c(Cl)c1	27.8*	7.9	-3.0	1.1	-3.1	4.8
O=C(CCl)Nc1cccc(S(=O)(=O)NC2=NCCCCC2)c1	23.1*	-7.1	22.4	x	-5.8	2.2
O=c1c2ccccc2sn1-c1cccc(Cl)c1	-6.6	10.7	37.7	x	0.8	x
Cc1ccc(CN2C(=O)CSCC2(C)C(=O)NC(C)C)cc1 (configuration not stated)	8.6	x	-3.7	x	-18.9	x
CCN(CC)CCCNC(=S)N1CCN(c2nc(-c3ccc(F)cc3)cs2)CC1	3.0	-9.3	69.1*	x	6.4	8.9
COc1cccc(OC)c1C(=O)NC(=S)Nc1cccc(NC(=O)c2ccco2)c1	5.2	4.4	2.1	-1.1	1.4	-4.5
O=S(=O)(NCCCc1ccccc1)c1ccccc1	-2.9	-5.0	3.2	-8.9	3.6	-2.4
Cc1cn([C@H]2C[C@H](O)[C@@H](/C=C/C(=O)NCCC(c3ccccc3)c3ccccc3)O2)c(=O)[nH]c1=O	-1.2	x	5.7	x	0.7	x
Cn1cnc2nc(Cl)nc(Cl)c21	-1.2	0.6	0.3	x	18.5	61.6*
N/C(=N\OC(=O)c1cccc(C(F)(F)F)c1)c1cnccn1	9.1	-1.3	1.8	x	-8.4	4.9
CN(CCCC1CCCC1)C(=O)c1cc(COc2c(F)cccc2F)on1	2.7	-4.9	8.2	x	-0.7	-1.1
O=C(C=P(c1ccccc1)(c1ccccc1)c1ccccc1)c1ccccc1-c1ccccc1C(=O)C=P(c1ccccc1)(c1ccccc1)c1ccccc1	26.0*	13.1	12.4	x	14.5	103.8*
CC(=O)Nc1cncc(-c2cccc(S(C)(=O)=O)c2)n1	0.1	x	-1.9	x	0.3	x
CCn1c(=O)c([N+](=O)[O-])c(NCCN(C)C)c2ccccc21	3.9	-2.4	1.0	3.3	-7.4	-2.5
O=C1C=CC(=Nc2cccc3c2C(=O)c2ccccc2-3)O1	6.4	-11.9	0.0	x	15.3	7.4
COc1ccc(-c2nn(-c3ccccc3)cc2/C=C/C(=O)N2CCN(c3ccccn3)CC2)cc1	1.2	-16.6	-2.4	-1.8	-4.2	55.4*
COc1cc(NC(=O)c2ccc3c(=O)n(Cc4ccco4)c(=S)[nH]c3c2)cc(OC)c1OC	22.5*	-2.9	-1.9	-3.6	6.0	4.8
CCOc1cc(/C=C2\C(=O)N(CCc3ccc(OC)c(OC)c3)C(C)=C2C(=O)OC)ccc1O	20.8	-1.4	-1.7	-1.6	-3.0	6.4
COc1ccccc1/C=C/C=C(\C#N)C(=O)NC(C)c1ccccc1 (configuration not stated)	13.6	-18.5	76.9*	x	4.7	5.6
CC1=C(C(=O)OCC(C)C)C(c2cccc(F)c2)N2C(=O)C(C)SC2=N1 (configuration not stated)	-3.6	-11.3	59.2*	-5.5	0.3	-3.9
Cc1c(C)c(C)c(CO/N=C/c2cccs2)c(C)c1C	2.5	-3.2	88.0*	x	6.7	-10.3
SMILES	ABHD5 PLIN5 PPI	TLR9-MyD88 block	Exocytosis inh	TLR4-MyD88 BLA	NOD2-RIPK2 inh	Beta2AR agonist
NC(N)=NN=C(c1ccc(F)cc1)c1ccc(C(F)(F)F)cc1	2.6	3.6	57.0*	x	9.2	13.2
N#Cc1c(N2CCOCC2)nc(-c2ccco2)c2c1CCCC2	23.1*	-0.3	1.8	-7.5	4.3	4.3
Cc1ccc2nc(-c3ccc(Cl)cc3)c(CC3CCCCC3)n2c1	-8.7	x	-3.1	x	-3.4	x
CCCCn1c(NC(=O)c2ccccc2Cl)c(C#N)c2nc3ccccc3nc21	-51.7	-1.3	63.4*	-10.5	0.8	2.7
O=c1c2c([N+](=O)[O-])cc([N+](=O)[O-])cc2sn1-c1ccc(Br)cc1	-18.0	4.2	91.9*	-19.1	-2.8	-0.9
Cc1cc(C)n2c(=O)c3ccc(Cl)cc3nc2c1C#N	1.5	-0.1	-1.7	1.1	-5.6	-7.7
COc1ccccc1/C=C1\SC(=S)N(CCC(=O)NCCc2ccc(O)cc2)C1=O	6.2	6.2	88.4*	x	-10.0	8.4
Cc1cc(NC(=O)COc2ccc3ccccc3c2Br)no1	-4.5	0.8	15.1	x	12.0	1.2
O=C(NC1CCCCC1)C1c2ccccc2OCC(=O)N1CCc1ccccc1 (configuration not stated)	-0.7	x	-3.2	x	-9.8	x
COc1ccc(CNC(=O)C[C@H]2C[C@H](C(=O)N3CCCCC3)[C@@]3(CCc4ccccc4)c4[nH]c5cc(-c6ccco6)ccc5c4CCN3C2=O)cc1OC	45.5*	-3.6	0.9	x	-8.7	0.4
COC(=O)C1=C(C)N(Cc2ccccc2)C(=NCc2cccc(Cl)c2)N[C@H]1c1cccc(F)c1	5.9	-3.0	-3.6	x	-3.2	48.3*
O=C(/C=C/c1ccc2c(c1)OCO2)NCCSCc1ccc(Cl)cc1Cl	-7.1	0.4	-1.6	-2.8	-1.1	96.2*
NC(=O)CC[C@H](NC(=O)c1ccc(F)cc1)C(=O)OCC(=O)Nc1c(F)c(F)c(F)c(F)c1F	0.5	-12.8	-6.1	-5.5	-15.6	3.2
O=C(Nc1ccc(Br)cc1)c1cccc(OC(=S)N2CCOCC2)c1	-4.3	-2.1	10.1	x	-1.1	76.9*
FC(F)(F)c1cc(Cl)c2nc(-c3ccco3)c(Cc3ccccc3C(F)(F)F)n2c1	50.6*	x	-7.2	x	7.5	x
O=[N+]([O-])c1ncccc1OCc1ccc(-c2ccccc2)cc1	-5.7	-3.4	86.0*	x	-2.2	8.4
COc1ccc(-c2csc(/C(C#N)=C\c3ccc(O)c([N+](=O)[O-])c3)n2)cc1OC	2.7	12.9	93.0*	x	8.3	24.6
C=CCn1c(SCC(=O)NCCCC)nc2scc(-c3ccco3)c2c1=O	39.7*	2.9	2.7	-6.6	-1.0	1.8
CCCCOc1ccc(/C=C2/Sc3ccccc3C2=O)cc1	0.8	9.3	5.4	-4.0	-0.2	3.4
Cc1[nH]c2ccccc2c1C(=O)c1cc(Cc2ccccc2)sc1N	9.8	x	35.1	x	0.3	x
O=C(Cc1c[nH]c2ccccc12)NCc1ccco1	-1.0	-0.1	-1.4	2.6	-5.5	-1.6

Bioassay records as filed in PubChem BioAssay.
